Inconclusive results are not listed. Calls of active or inactive are those of the source. The calls were made as follows, unless noted: active = hit-call score of the fitted dose curve at least 0.9, where 1 is the maximum; inactive = score below 0.9.
Columns and labels:
[1] = BSK_LPS_PGE2: BioMAP Diversity Plus: LPS Assay for Prostaglandin E2 (PGE2) Biomarker Activity (AID 2283082); details: primary human HUVEC with PBMC; actives raise or lower the signal;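 as to AC50: secreted prostaglandin E2 measured by ELISA in LPS-stimulated co-culture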
Method in brief: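 ELISA read-out of PGE2 from human umbilical vein endothelial cells co-cultured with peripheral blood mononuclear cells under LPS, 24 h post-dose. Gain or loss of signal scored relative to DMSO baseline.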

[2] = read-out: Macrophage colony-stimulating factor (MCSF), CSF1 (gene 1435); assay: BSK_LPS_MCSF: BioMAP Diversity Plus: LPS Assay for Macrophage colony-stimulating factor (MCSF) Biomarker Activity (AID 2283083); details: primary human HUVEC with PBMC; actives raise or lower the signal
Method in brief: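 Bidirectional fit versus DMSO of ELISA-measured M-CSF in co-cultured human umbilical vein endothelial cells and PBMC, sampled 24 h after dosing.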

[3] = read-out: Tissue Factor, F3 (gene 2152); assay: BSK_LPS_TissueFactor: BioMAP Diversity Plus: LPS Assay for Tissue Factor Biomarker Activity (AID 2283084); details: primary human HUVEC with PBMC; actives raise or lower the signal
Method in brief: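 Read-out: CD142 ELISA, 24 h. System: LPS-driven human endothelial/PBMC co-culture. Analysis: up- or down-signal fitted against DMSO.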

[4] = read-out: Tumor necrosis factor (Homo sapiens) (UniProt P01375); assay: BSK_LPS_TNFa: BioMAP Diversity Plus: LPS Assay for Tumour Necrosis Factor alpha (TNFa) Biomarker Activity (AID 2283085); details: primary human HUVEC with PBMC; actives raise or lower the signal
Method in brief: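 HUVEC/PBMC co-culture, LPS-stimulated; 24 h post-dose; TNFa by ELISA; gain or loss of signal fitted bidirectionally vs DMSO baseline.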

[5] = read-out: CD38, CD38 (gene 952); assay: BSK_SAg_CD38: BioMAP Diversity Plus: SAg Assay for CD38 Biomarker Activity (AID 2283087); details: primary human HUVEC with PBMC; actives raise or lower the signal
Method in brief: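 Measures CD38 on a human endothelial/PBMC co-culture driven by SEB and TSST-1, 24 h after compound exposure, using ELISA with fluorescence detection; DMSO defines baseline for bidirectional curve fitting.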

[6] = read-out: CD40, CD40 (gene 958); assay: BSK_SAg_CD40: BioMAP Diversity Plus: SAg Assay for CD40 Biomarker Activity (AID 2283088); details: primary human HUVEC with PBMC; actives raise or lower the signal
Method in brief: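 Endpoint derived by fitting increases or decreases versus DMSO controls. CD40 is detected by fluorescence ELISA in a human vascular co-culture of endothelium and PBMC at 24 h.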

[7] = read-out: CD69, CD69 (gene 969); assay: BSK_SAg_CD69: BioMAP Diversity Plus: SAg Assay for CD69 Biomarker Activity (AID 2283089); details: primary human HUVEC with PBMC; actives raise or lower the signal;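 as to AC50: cell surface CD69 protein quantified by ELISA with fluorescence detection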
Method in brief: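 HUVEC co-cultured with PBMC were dosed with chemical, and CD69 was measured by ELISA with fluorescence read-out 24 h later. Bidirectional curve fitting used DMSO as negative control and activity baseline.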

[8] = read-out: Monocyte Chemoattractant Protein-1 (MCP1), CCL2 (gene 6347); assay: BSK_SAg_MCP1: BioMAP Diversity Plus: SAg Assay for Monocyte Chemoattractant Protein-1 (MCP1) Biomarker Activity (AID 2283090); details: primary human HUVEC with PBMC; actives raise or lower the signal
Method in brief: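 Values derive from bidirectional fitting of ELISA-measured MCP1 against DMSO controls. Readings were taken 24 h after dosing human vascular endothelial cells co-cultured with peripheral blood mononuclear cells under superantigen stimulation.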

[9] = read-out: E-selectin (Homo sapiens) (UniProt P16581); assay: BSK_SAg_Eselectin: BioMAP Diversity Plus: SAg Assay for Eselectin Biomarker Activity (AID 2283091); details: primary human HUVEC with PBMC; actives raise or lower the signal
Method in brief: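 Endpoint values derive from bidirectional fitting relative to DMSO, using ELISA-measured E-selectin in a human vascular co-culture (umbilical vein endothelium plus PBMC) sampled 24 h after dosing.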

[10] = read-out: Monokine induced gamma interferon (MIG), CXCL9 (gene 4283); assay: BSK_SAg_MIG: BioMAP Diversity Plus: SAg Assay for Monokine induced gamma interferon (MIG) Biomarker Activity (AID 2283092); details: primary human HUVEC with PBMC; actives raise or lower the signal
Method in brief: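 HUVEC plus human PBMC co-culture, chemicals dosed and MIG (CXCL9) quantified by ELISA at 24 h. Bidirectional curve fitting against DMSO as negative control and baseline, so both gain and loss of signal count as activity.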

[11] = BSK_SAg_PBMCCytotoxicity: PBMC Cytotoxicity Assessment in the BioMAP Diversity Plus: SAg Assay (AID 2283093); details: primary human HUVEC with PBMC;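 also: PBMC viability measured as Alamar Blue reduction fluorescence at 546/580 nm; fitted both ways against DMSO so a hit may be loss or gain of signal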;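 as to AC50: PBMC superantigen activated with SEB plus TSST-1 one hour after compound addition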
Method in brief: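 Alamar Blue reduction (6 h, 546/580 nm) reports PBMC cytotoxicity after 90 h superantigen activation (SEB, TSST-1; 20 ng/mL final each) with 1 h compound pre-treatment. Gain or loss of signal fitted versus DMSO.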

[12] = read-out: Interleukin-8 (IL8), CXCL8 (gene 3576); assay: BSK_SAg_IL8: BioMAP Diversity Plus: SAg Assay for Interleukin-8 (IL8) Biomarker Activity (AID 2283094); details: primary human HUVEC with PBMC; actives raise or lower the signal
Method in brief: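 HUVEC/PBMC co-culture, 24 h post-dose; IL-8 by ELISA. Gain or loss of signal fitted bidirectionally vs DMSO baseline.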

[13] = read-out: Vascular cell adhesion molecule 1 (VCAM1), VCAM1 (gene 7412); assay: BSK_LPS_VCAM1: BioMAP Diversity Plus: LPS Assay for Vascular cell adhesion molecule 1 (VCAM1) Biomarker Activity (AID 2283086); details: primary human HUVEC with PBMC; actives raise or lower the signal
Method in brief: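 ELISA read-out of VCAM-1 at 24 h post-dosing in an LPS-driven HUVEC/PBMC primary human co-culture; gain or loss of signal fitted bidirectionally against DMSO baseline. Cytotoxicity tracked in parallel cultures by SRB total-protein staining.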

[14] = BSK_SAg_SRB: Viability Assessment in the BioMAP Diversity Plus: SAg Assay (AID 2283096); details: primary human HUVEC with PBMC;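 also: cells read one day after compound addition; hits may be either gain or loss of signal compared with DMSO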
Method in brief: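 This overt-cytotoxicity endpoint quantifies protein in human endothelial/PBMC co-cultures at 24 h using SRB absorbance (560 nm) after trichloroacetic acid fixation. Values reflect signal change from the DMSO negative control, fitted bidirectionally.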

[15] = BSK_SAg_Proliferation: Cell Proliferation Assessment in the BioMAP Diversity Plus: SAg Assay (AID 2283095); details: primary human HUVEC with PBMC;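 also: relative cell number as total protein by SRB absorbance in sub-confluent culture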
Method in brief: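 HUVEC/PBMC co-culture, 96-well. TCA-fixed (10%), 0.1% SRB stain, A560 at 96 h. Protein content used as viability readout; bidirectional fitting vs DMSO control.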

[16] = biological target: human CYP2B6, CYP2B6 (gene 1555) (UniProt P20813); assay: NVS_ADME_hCYP2B6: NovaScreen (NVS) CYP450-related Enzyme Activity (ADME) Assay for human CYP2B6 (AID 2283101; active = hit-call score of the fitted dose curve at least 0.9, where 1 is the maximum)
Method in brief: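 Recombinant human CYP2B6 with fluorogenic substrate, read by fluorescence intensity 1 h after dosing. Primary screen in duplicate at 10 uM, actives followed in concentration series; signal loss relative to acetonitrile control.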

Chain of E-selectin (Homo sapiens) (P16581 whole entry, looked up): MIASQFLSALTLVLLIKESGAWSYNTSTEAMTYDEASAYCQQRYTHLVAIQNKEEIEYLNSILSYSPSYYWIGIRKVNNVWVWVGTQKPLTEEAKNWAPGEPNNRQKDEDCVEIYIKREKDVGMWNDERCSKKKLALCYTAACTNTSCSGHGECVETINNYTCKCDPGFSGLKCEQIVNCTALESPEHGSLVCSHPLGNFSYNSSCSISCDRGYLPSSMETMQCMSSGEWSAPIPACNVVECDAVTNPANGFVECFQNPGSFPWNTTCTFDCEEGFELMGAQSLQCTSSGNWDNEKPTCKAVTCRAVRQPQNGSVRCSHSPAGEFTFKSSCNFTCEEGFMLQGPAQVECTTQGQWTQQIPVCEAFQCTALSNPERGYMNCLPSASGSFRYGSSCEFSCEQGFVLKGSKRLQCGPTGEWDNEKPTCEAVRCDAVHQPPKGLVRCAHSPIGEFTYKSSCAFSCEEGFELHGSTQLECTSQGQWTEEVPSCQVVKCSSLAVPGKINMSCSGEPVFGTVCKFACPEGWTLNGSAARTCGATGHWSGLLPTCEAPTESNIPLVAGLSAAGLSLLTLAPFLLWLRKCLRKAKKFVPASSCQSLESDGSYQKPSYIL
Chain of Tumor necrosis factor (Homo sapiens) (P01375 whole entry, looked up): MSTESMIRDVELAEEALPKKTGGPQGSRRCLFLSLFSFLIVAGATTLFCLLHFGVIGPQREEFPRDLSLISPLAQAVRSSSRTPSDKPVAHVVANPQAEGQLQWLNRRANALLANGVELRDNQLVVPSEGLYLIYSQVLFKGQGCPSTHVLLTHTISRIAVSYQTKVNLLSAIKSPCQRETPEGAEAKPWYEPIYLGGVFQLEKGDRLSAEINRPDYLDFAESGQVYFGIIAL
Chain of human CYP2B6, CYP2B6 (gene 1555) (P20813 whole entry, looked up): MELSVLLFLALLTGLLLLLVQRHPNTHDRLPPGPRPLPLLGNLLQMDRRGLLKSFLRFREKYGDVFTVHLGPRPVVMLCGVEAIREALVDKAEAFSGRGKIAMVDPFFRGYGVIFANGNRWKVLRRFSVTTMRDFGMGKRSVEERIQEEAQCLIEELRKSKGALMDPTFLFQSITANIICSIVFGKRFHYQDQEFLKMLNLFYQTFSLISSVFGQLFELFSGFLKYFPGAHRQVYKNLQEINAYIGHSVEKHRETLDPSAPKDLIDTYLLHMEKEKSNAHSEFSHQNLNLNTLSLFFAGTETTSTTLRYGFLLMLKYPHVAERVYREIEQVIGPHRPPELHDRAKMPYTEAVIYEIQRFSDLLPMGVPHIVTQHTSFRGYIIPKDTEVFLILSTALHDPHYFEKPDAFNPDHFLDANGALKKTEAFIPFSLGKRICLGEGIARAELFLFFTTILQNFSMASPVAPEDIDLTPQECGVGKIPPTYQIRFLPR

SMILES: COCCOCCOC
- outcome [1]: inactive
- outcome [2]: inactive
- outcome [3]: inactive
- outcome [4]: inactive
- outcome [5]: inactive
- outcome [6]: inactive
- outcome [7]: inactive
- outcome [8]: inactive
- outcome [9]: inactive
- outcome [10]: inactive
- outcome [11]: inactive
- outcome [12]: inactive

SMILES: NC(=O)Cn1c(=O)cc(CCN2CCN(c3nccc4sccc34)CC2)c2ccc(F)cc21
- outcome [1]: inactive
- outcome [2]: inactive
- outcome [3]: inactive
- outcome [13]: inactive
- outcome [5]: inactive
- outcome [6]: inactive
- outcome [7]: inactive
- outcome [8]: inactive
- outcome [9]: inactive
- outcome [10]: inactive
- outcome [11]: inactive
- outcome [14]: inactive

SMILES: Cc1ccc2ncccc2c1
- outcome [1]: inactive
- outcome [2]: inactive
- outcome [3]: inactive
- outcome [4]: inactive
- outcome [5]: inactive
- outcome [6]: inactive
- outcome [7]: inactive
- outcome [8]: inactive
- outcome [9]: inactive
- outcome [11]: inactive
- outcome [14]: inactive

SMILES: CC1(C)NC(=O)NC1=O
- outcome [1]: inactive
- outcome [2]: inactive
- outcome [3]: inactive
- outcome [13]: inactive
- outcome [5]: inactive
- outcome [6]: inactive
- outcome [7]: inactive
- outcome [8]: inactive
- outcome [9]: inactive
- outcome [11]: inactive
- outcome [12]: inactive

SMILES: CN1CCCC1=O
- outcome [1]: inactive
- outcome [2]: inactive
- outcome [3]: inactive
- outcome [4]: inactive
- outcome [5]: inactive
- outcome [6]: inactive
- outcome [7]: inactive
- outcome [8]: inactive
- outcome [9]: inactive
- outcome [10]: inactive
- outcome [11]: inactive
- outcome [15]: inactive

SMILES: CC(=O)OCCOCCOCCOC(C)=O
- outcome [1]: inactive
- outcome [2]: inactive
- outcome [3]: inactive
- outcome [13]: inactive
- outcome [5]: inactive
- outcome [6]: inactive
- outcome [7]: inactive
- outcome [8]: inactive
- outcome [9]: inactive
- outcome [11]: inactive
- outcome [12]: inactive

SMILES: CN1CCN(Cc2cc(-c3ccc4[nH]c(=O)oc4c3)co2)[C@@H](c2ccc(F)cc2)C1
- outcome [1]: inactive
- outcome [2]: inactive
- outcome [3]: inactive
- outcome [4]: inactive
- AC50 [5]: 31.5 µM (active)
- AC50 [6]: 26.8 µM (active)
- AC50 [7]: 17.6 µM (active)
- AC50 [8]: 11.5 µM (active)
- AC50 [9]: 11.2 µM (active)
- outcome [10]: inactive
- AC50 [11]: 28.1 µM (active)
- AC50 [15]: 30.7 µM (active)
- outcome [14]: inactive

SMILES: Cc1ccc(C(C)C)c(O)c1
- AC50 [1]: 8.88 µM (active)
- outcome [2]: inactive
- outcome [3]: inactive
- outcome [4]: inactive
- outcome [5]: inactive
- outcome [6]: inactive
- outcome [7]: inactive
- outcome [8]: inactive
- outcome [9]: inactive
- outcome [10]: inactive
- outcome [11]: inactive
- outcome [12]: inactive

SMILES: CC=Cc1ccc(O)c(OC)c1
- AC50 [1]: 6.95 µM (active)
- outcome [2]: inactive
- AC50 [3]: 2.82 µM (active)
- outcome [13]: inactive
- outcome [5]: inactive
- outcome [6]: inactive
- outcome [7]: inactive
- outcome [8]: inactive
- outcome [9]: inactive
- outcome [10]: inactive
- outcome [11]: inactive
- outcome [15]: inactive
- outcome [16]: inactive

SMILES: CCCCCCCCCCO
- outcome [1]: inactive
- outcome [2]: inactive
- AC50 [3]: 0.152 µM (active)
- outcome [4]: inactive
- outcome [5]: inactive
- outcome [6]: inactive
- outcome [7]: inactive
- outcome [8]: inactive
- outcome [9]: inactive
- outcome [10]: inactive
- outcome [11]: inactive
- outcome [15]: inactive
- outcome [14]: inactive

Reference: PubChem BioAssay (EPA / NIEHS)
